Assay outcomes (PubChem)
Most compounds without a hit are left out; they make up all but 2.9% or so of the library.
A549 viability: A549 cytotoxicity, counter-screen for Nrf2 inhibitors | A549 ARE-Fluc cells, CellTiter-Fluor viability, 18-24 h | Potency, µM (doses to about 46 µM), actives largely listed as inhibitors | actives 0.16% (n = 390,000) | AID 504648
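A549 ARE-Fluc cells in 5% FBS OPTI-MEM, 5000 cells/well, rested 2 h then exposed to compounds in concentration-response for 18-24 h at 37 °C. Viability by CellTiter-Fluor fluorescence (Ex 405/Em 525) after 30 min; luciferase luminescence (BugLite, 15 min, RT) read afterwards.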
ATXN2 expr inh: reduces ATXN2 reporter expression in HEK-293 cells. HEK-293 ATXN2-luciferase reporter, luminescence, 24 h. Potency, µM (series often up to 57 µM), hits mostly inhibitors. actives 0.72% (n = 360,000). AID 1745845; also: nearly all actives have a fitted effect of over 55% in size
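ATXN2-luciferase reporter cells (luciferase flanked by upstream and downstream ATXN2 gene portions) were treated 24 h at 37 °C with compounds at up to 57 uM. SteadyGlo luminescence gave expression; GF-AFC fluorescence gave viability.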
ATXN viability: viability counter-screen for ATXN expression inhibitors; S2 cells (HEK-293 line with an ATXN2-luciferase reporter) viability, CellTiter-Fluor protease fluorescence, 24 h; Potency, µM (doses to about 56.7 µM), usual class: cytotoxic; actives 0.49% (n = 400,000); also: nearly all actives have a fitted effect of over 40% in size
Nrf2 activator: Nrf2 pathway activation; AREc32 ARE-luciferase reporter (MCF7-derived line), luminescence, 24 h; Potency, µM (series often up to 46.1 µM), usual class: activators; actives 0.31% (n = 410,000); AID 624171; also: nearly all actives have a fitted effect of over 65% in size
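Steps: seed AREc32_Fluc cells (1000/well, 5% FBS OPTI-MEM); incubate overnight at 37 deg C; add 23 nL compound; incubate 24 hr; add Steady-Glo; hold 30 min RT; read luminescence.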
Nrf2 inh: inhibitors of Nrf2 signaling. A549 ARE-Fluc reporter, luciferase luminescence, 18-24 h. Potency, µM (doses to about 46 µM), usual class: inhibitors. actives 2.1% (n = 360,000). AID 504444; also: nearly all actives have a fitted effect of over 60% in size
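Cells were seeded and rested 2 h, then exposed to compounds for 18-24 h. CellTiter-Fluor was read first as a viability measure. BugLite was added 15 min before the final luminescent read of ARE-luciferase activity in A549 cells.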
Of the large screens only hits and unclear results are named; the others gave an inactive call. Calls follow the shape of the dose curve; as a rule, active = well fitted curve in the direction sought with a large enough effect; inconclusive = small, poorly fitted or top-dose-only effect, or another doubt; inactive = no such curve, though single readings can be large; an effect the other way counts as inactive or inconclusive.

CC(C)C[C@H](NC(=O)CNC(=O)c1cc(Cl)ccc1Cl)B1OC(=O)CC(CC(=O)O)(C(=O)O)O1 (some centres not stated)	ATXN2 expr inh 0.22µM (no result: A549 viability, ATXN viability, Nrf2 activator, Nrf2 inh)
COc1cccc(S(=O)(=O)NCc2ccc(C(=O)N3CCN(c4ccccc4)CC3)cc2)c1	ATXN2 expr inh inconclusive, Nrf2 inh inconclusive
O=C(N/C(=C/C=C/c1ccccc1)C(=O)N1CCCCC1)c1ccc([N+](=O)[O-])cc1	ATXN viability 1.5µM
Cc1ccc(C(=O)NCCc2nnc3n2CCN(Cc2ccc4ccccc4c2)CC3)c(C)c1	none (no result: A549 viability, ATXN2 expr inh, Nrf2 activator, Nrf2 inh)
O=[N+]([O-])c1ccc(/C=N/Nc2nc(N3CCCCC3)nc(N3CCCCC3)n2)o1	A549 viability inconclusive, ATXN viability inconclusive, Nrf2 inh 18µM
COc1ccc(OC)c(CN2CCCC(c3nc(-c4ccncc4)ncc3-c3ccccc3C)C2)c1 (configuration not stated)	none (no result: A549 viability, ATXN2 expr inh, Nrf2 activator, Nrf2 inh)
Cc1cc2c(s1)c1cnn(Cc3ccc(F)c(Cl)c3)c(=O)c1n2C	none (no result: ATXN2 expr inh, ATXN viability, Nrf2 activator)
COc1ccc(C)cc1Nc1n[n+](-c2ccccc2)c(-c2cc(OC)c(OC)cc2Br)s1	ATXN2 expr inh inconclusive, ATXN viability 22.4µM, Nrf2 inh inconclusive
O=C(c1cccn1-c1nnc(N2CCCC2)s1)N1CCN(c2ccc(F)cc2)CC1	none (no result: ATXN2 expr inh, ATXN viability)
COC(=O)c1ccc2c(c1)C(C)(C)C(/C=C/c1ccccc1O)=[N+]2C	A549 viability inconclusive, ATXN2 expr inh 3.5µM, ATXN viability 7.9µM, Nrf2 activator inconclusive (no result: Nrf2 inh)
O=[N+]([O-])c1ccc(Nc2ccccc2-c2ccccc2)c2nonc12	none (no result: A549 viability, ATXN viability, Nrf2 activator, Nrf2 inh)
O=C(COc1ccccc1[N+](=O)[O-])Nc1ccc(N2CCN(C(=O)c3cccs3)CC2)cc1	ATXN2 expr inh inconclusive, ATXN viability inconclusive, Nrf2 inh 5.8µM
COc1ccc(Cn2c(C)nc3c(c2=O)c2nc4ccccc4nc2n3Cc2ccco2)cc1	ATXN2 expr inh inconclusive, ATXN viability inconclusive, Nrf2 inh 18µM
Cc1cc(Nc2cccc(Cl)c2)c2ccccc2n1	A549 viability inconclusive, Nrf2 inh 21µM (no result: ATXN2 expr inh)
CC(=O)c1ccc(-c2ccc3c4c(ccc3c2)OC(CNC(=O)[C@@H]2CCCN2C(C)=O)C4)s1 (some centres not stated)	none (no result: A549 viability, ATXN2 expr inh, Nrf2 activator, Nrf2 inh)
COc1cccc(CNC(=O)c2c(OC)cc(=O)n3c2CCN(C(=O)c2ccoc2C)CC3)c1	none (no result: A549 viability, ATXN2 expr inh, Nrf2 activator, Nrf2 inh)
FC(F)(F)c1ccc(N2CCOCC2)c(Nc2nc3ccccc3n3cnnc23)c1	A549 viability 16.4µM, Nrf2 inh 20.6µM
Clc1cccc(-c2nc(-c3ccccn3)no2)c1	ATXN2 expr inh 12.6µM, Nrf2 activator inconclusive, Nrf2 inh inconclusive
Cc1ccccc1OCCCCn1c(CO)nc2ccccc21	Nrf2 inh 23.1µM
Cc1ccc(S(=O)(=O)Nc2ccc(-n3c(C)nc4ccccc4c3=O)cc2)cc1	Nrf2 inh 18.4µM
COC(=O)Nc1nc2c(C)cccc2s1	Nrf2 activator inconclusive
COc1cccc(OCC(=O)Nc2ccccc2-c2ccccc2)c1	none (no result: ATXN viability)
C=CCNc1nc(NCC=C)nc(N2CCN(C(c3ccc(F)cc3)c3ccc(F)cc3)CC2)n1	none (no result: A549 viability, Nrf2 activator, Nrf2 inh)
COc1ccc(C2Nc3ccccc3C(=O)N2CCc2ccc(Cl)cc2Cl)cc1COc1ccc(NC(C)=O)cc1 (configuration not stated)	none (no result: ATXN2 expr inh, ATXN viability, Nrf2 activator)
Nc1cc(S(=O)(=O)Nc2ccc(Cl)cc2)ccc1N1CCOCC1	Nrf2 inh 16.4µM
Oc1ccc(COc2ccccc2Cl)c2cccnc12	Nrf2 inh 18.4µM (no result: ATXN2 expr inh, ATXN viability, Nrf2 activator)
CCN(CC)c1cc(C)c2cc(NC(=O)c3cc(OC)cc(OC)c3)ccc2n1	ATXN2 expr inh 18µM (no result: ATXN viability)
NC(=O)C1CCN(C2=C(Cl)C(=O)c3ccccc3C2=O)CC1	ATXN2 expr inh inconclusive, ATXN viability inconclusive (no result: A549 viability)
Cc1ccc(OC(=O)c2oc3ccc(F)cc3c2C)c(C)c1	ATXN2 expr inh inconclusive, ATXN viability 17.8µM
OC1(c2ccc3c(c2)CN(Cc2ccco2)CCO3)CCN(c2ccccc2F)CC1	none (no result: A549 viability, ATXN2 expr inh, Nrf2 activator, Nrf2 inh)
CN(C)CCCN(C(=O)c1cc2cc([N+](=O)[O-])ccc2s1)c1nc2cc3c(cc2s1)OCCO3	A549 viability inconclusive, ATXN2 expr inh inconclusive, ATXN viability 20µM, Nrf2 inh inconclusive
Cn1c2ccccc2c2cnn(CC(=O)Nc3ccccc3C(F)(F)F)c(=O)c21	none
C=CC[C@@H](CC(=O)N[C@@H](CO)Cc1ccccc1)C(=O)N[C@H](COC(=O)[C@H](CC=C)CC(=O)OC(C)(C)C)Cc1c[nH]c2ccccc12	A549 viability inconclusive, ATXN2 expr inh inconclusive, Nrf2 inh inconclusive (no result: ATXN viability)
CCOc1ccc(S(=O)(=O)c2cc3cccc(OCC)c3oc2=O)cc1	Nrf2 activator 4.47µM
Cc1ccc(C)c(N2CCN(C(=O)C3CCCN(S(=O)(=O)c4c(C)noc4C)C3)CC2)c1 (configuration not stated)	Nrf2 inh 16.4µM
COc1ccc(N2CC(NC(=O)COc3ccc4ccccc4c3)CC2=O)cc1 (configuration not stated)	none (no result: ATXN2 expr inh, ATXN viability, Nrf2 inh)
CC(C)[C@H](NC(=O)c1ccc(C(C)(C)C)cc1)C(=O)N1CCN(Cc2ccc3c(c2)OCO3)CC1	A549 viability inconclusive, ATXN2 expr inh inconclusive, Nrf2 inh 21µM
O=C(CSc1nnc2c3ccccc3c3ccccc3c2n1)Nc1ccccc1F	ATXN2 expr inh inconclusive, ATXN viability 14.1µM
COc1cccc(C2(CC(=O)N3CCC(c4nc5ccccc5o4)CC3)CC(=O)N(C)C2=O)c1 (configuration not stated)	none (no result: A549 viability, ATXN2 expr inh, Nrf2 activator, Nrf2 inh)
Cc1ccc(S(=O)(=O)N2CCN(C(=O)c3ccc(COc4ccccc4)o3)CC2)cc1	Nrf2 inh 23µM
CSc1nn(CC(=O)Nc2cc(C)ccc2C)c(N)c1S(=O)(=O)c1ccccc1	Nrf2 inh 21µM
CCc1nnc(NS(=O)(=O)c2ccc(NS(=O)(=O)c3ccccc3[N+](=O)[O-])cc2)s1	none
CCCC(=O)NC(c1ccc(OC)cc1)c1ccc2cccnc2c1O (configuration not stated)	A549 viability inconclusive, ATXN2 expr inh 1.9µM, Nrf2 inh inconclusive (no result: ATXN viability)
COc1ccc(N2CCN(C(=S)Nc3cccc(C)c3C)CC2)cc1	A549 viability inconclusive, Nrf2 inh 25.9µM
O=C(CCl)Nc1cccc(S(=O)(=O)NC2=NCCCCC2)c1	Nrf2 activator inconclusive, Nrf2 inh 21µM (no result: ATXN2 expr inh, ATXN viability)
O=C(c1ccc(CNS(=O)(=O)c2ccccc2)cc1)N1CCN(Cc2ccccc2)CC1	ATXN viability inconclusive, Nrf2 inh 13µM
COc1ccc(Cn2c(=O)[nH]c3cc(C(=O)NC4CCCC4)ccc3c2=O)cc1	none
Cc1nc(N2CCN(C(=O)COc3ccccc3)CC2)c2c(C)c(C)sc2n1	Nrf2 inh 20.6µM
CC[n+]1c(/C=C/c2ccc(OC(C)=O)c(OC)c2)ccc2ccccc21	A549 viability 21µM, Nrf2 inh inconclusive (no result: ATXN2 expr inh, ATXN viability)
CCCN1CCc2nc(N3CCN(c4ncccn4)CC3)ncc2C1	none (no result: Nrf2 inh)
O=C(Cn1ncc2c3ccccc3n(Cc3ccccc3)c2c1=O)N1CCN(c2ncccn2)CC1	Nrf2 inh 16µM
